Assay results from PubChem BioAssay AID1159580 (chemical genetic matrix, 2015).
Where “and” joins values, the source holds several entries; their conditions need not be identical. Identical values can stand only once. The whole screen tested about 5,500 compounds, of which about 2,000 (36%) were called active. Inconclusive results (about 18%) are left out. No stated cut-off is given here; in the data, active means normalized growth mostly below about 0.91 (no sharp cut-off); inconclusive means no clear call, values can overlap the other calls; inactive means mostly above about 0.92. The list shows a part of the results.

Experiment: chemical genetic growth profiling, strain panel (AID 1159580);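 further: tested at 20 µM; growth read once vehicle control cultures reached saturation at 30 °C; 1 = growth at the plate median or of vehicle wells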
Conditions: S. cerevisiae deletion strains, growth OD

Measured: normalized growth

CCC(C(=O)O)c1ccccc1 (configuration not stated)
inactive: locus YAL013W, strain DEP1, stronger effect = lower value 1.01 | locus YAL021C, strain ccr4, stronger effect = lower value 0.973 | locus YAL026C, strain drs2, stronger effect = lower value 0.992 | locus YAL030W, strain snc1, stronger effect = lower value 0.989 | locus YBL061C, strain skt5, stronger effect = lower value 0.999 | locus YBR009C, strain hhf1, stronger effect = lower value 0.991 | locus YBR021W, strain FUR4, stronger effect = lower value 1.01 | locus YBR023C, strain chs3, stronger effect = lower value 0.993 | locus YBR171W, strain sec66, stronger effect = lower value 0.987 | locus YBR229C, strain ROT2, stronger effect = lower value 0.997 | locus YBR231C, strain swc5, stronger effect = lower value 1.01 | locus YBR279W, strain paf1, stronger effect = lower value 1 | locus YCL011C, strain gbp2, stronger effect = lower value 0.979 | locus YCL016C, strain dcc1, stronger effect = lower value 0.982 | locus YCL029C, strain bik1, stronger effect = lower value 1.01 | locus YCL061C, strain MRC1, stronger effect = lower value 0.982 | locus YCL069W, strain vba3, stronger effect = lower value 0.993 | locus YCR088W, strain abp1, stronger effect = lower value 0.988 | locus YDL005C, strain med2, stronger effect = lower value 0.98 | locus YDL035C, strain GPR1, stronger effect = lower value 1.03 | locus YDL040C, strain nat1, stronger effect = lower value 0.988 | locus YDL074C, strain BRE1, stronger effect = lower value 1.02 | locus YDL101C, strain DUN1, stronger effect = lower value 1 | locus YDL134C, strain PPH21, stronger effect = lower value 1 | locus YDL185W, strain tfp1, stronger effect = lower value 0.984 | locus YDL192W, strain arf1, stronger effect = lower value 1 | locus YDR001C, strain nth1, stronger effect = lower value 0.987 | locus YDR069C, strain doa4, stronger effect = lower value 0.999 | locus YDR101C, strain arx1, stronger effect = lower value 0.998 | locus YDR137W, strain rgp1, stronger effect = lower value 0.97 | locus YDR150W, strain NUM1, stronger effect = lower value 1.01 | locus YDR159W, strain sac3, stronger effect = lower value 0.964 | locus YDR162C, strain NBP2, stronger effect = lower value 1.01 | locus YDR195W, strain ref2 0.98 | locus YDR297W, strain sur2, stronger effect = lower value 0.983 | locus YDR318W, strain mcm21, stronger effect = lower value 0.994 | locus YDR334W, strain swr1, stronger effect = lower value 0.975 | locus YDR335W, strain msn5, stronger effect = lower value 1.02 | locus YDR388W, stronger effect = lower value 0.996 | locus YDR392W, strain spt3, stronger effect = lower value 0.991 | locus YDR502C, strain sam2, stronger effect = lower value 1 | locus YEL003W, strain gim4, stronger effect = lower value 0.997 | locus YEL037C, strain rad23, stronger effect = lower value 0.989 | locus YEL061C, strain CIN8 (second series), stronger effect = lower value 0.998 | locus YEL061C, strain CIN8, stronger effect = lower value 1.01 | locus YER015W, strain faa2, stronger effect = lower value 0.992 | locus YER016W, strain bim1, stronger effect = lower value 0.976 | locus YER110C, stronger effect = lower value 1 | locus YER111C, strain swi4, stronger effect = lower value 0.979 | locus YER155C, strain BEM2 (second series), stronger effect = lower value 0.975 | locus YER155C, strain BEM2, stronger effect = lower value 1.01 | locus YER167W, strain BCK2, stronger effect = lower value 1 | locus YFR010W, strain ubp6, stronger effect = lower value 0.995 | locus YGL078C, strain dbp3, stronger effect = lower value 0.979 | locus YGL086W, strain mad1, stronger effect = lower value 0.998 | locus YGL167C, strain pmr1, stronger effect = lower value 1 | locus YGL173C, strain kem1, stronger effect = lower value 0.997 | locus YGL227W, strain vid30, stronger effect = lower value 0.978 | locus YGL240W, strain doc1, stronger effect = lower value 1.02 | locus YGL248W, strain PDE1, stronger effect = lower value 1 | locus YGL253W, strain hxk2, stronger effect = lower value 0.99 | locus YGR078C, strain PAC10, stronger effect = lower value 1.02 | locus YGR135W, strain pre9, stronger effect = lower value 1.03 | locus YGR229C, strain SMI1, stronger effect = lower value 1.01 | locus YGR252W, strain gcn5, stronger effect = lower value 0.976 | locus YHR013C, strain ard1, stronger effect = lower value 0.963 | locus YHR027C, strain rpn1, stronger effect = lower value 1 | locus YHR030C, strain SLT2, stronger effect = lower value 1 and 0.961 | locus YHR079C, strain IRE1 (second series), stronger effect = lower value 1 | locus YHR079C, strain IRE1, stronger effect = lower value 0.959 | locus YHR094C, strain hxt1, stronger effect = lower value 0.997 | locus YHR129C, strain ARP1, stronger effect = lower value 0.995 | locus YHR142W, strain chs7, stronger effect = lower value 1.02 | locus YHR200W, strain rpn10, stronger effect = lower value 1 | locus YIL066C, strain RNR3, stronger effect = lower value 1.01 | locus YIL073C, strain SPO22, stronger effect = lower value 1.03 | locus YIL125W, strain kgd1, stronger effect = lower value 0.971 | locus YIR030C, strain dcg1, stronger effect = lower value 1.01 | locus YJL092W, strain hpr5, stronger effect = lower value 0.979 | locus YJL095W, strain BCK1 (second series), stronger effect = lower value 0.985 | locus YJL095W, strain BCK1, stronger effect = lower value 1.02 and 0.968 | locus YJL115W, strain asf1, stronger effect = lower value 0.984 | locus YJL129C, strain trk1, stronger effect = lower value 0.983 | locus YJL134W, strain LCB3, stronger effect = lower value 1.01 | locus YJL154C, strain vps35, stronger effect = lower value 0.988 | locus YJL164C, strain tpk1, stronger effect = lower value 0.98 | locus YJL166W, strain qcr8, stronger effect = lower value 0.995 | locus YJL168C, strain set2, stronger effect = lower value 0.995 | locus YJL187C, strain SWE1 (second series), stronger effect = lower value 1 | locus YJL187C, strain SWE1, stronger effect = lower value 0.971 | locus YJR043C, strain POL32, stronger effect = lower value 1.03 | locus YJR066W, strain TOR1, stronger effect = lower value 0.887
